Screen size: about 360,000 compounds; about 17,000 (4.7%) were called active. Another 5% or so got no clear call; they are omitted. This is one part of a sample in which actives are shown more often than they occur. Rule as the data show it: active = activity change below about -50%; inconclusive = mostly about -30% to -49%; inactive = weaker than that.
Assay: qHTS for Inhibitors of Inflammasome Signaling: IL-1-beta AlphaLISA Primary Screen
Conditions: THP-1 LPS/ATP IL-1B secretion, 16 h; at 57.5 µM, stronger effect = lower value
How it was run: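 Secreted IL-1B measured by AlphaLISA bead assay after 16 h compound exposure of THP-1 cells; compounds (final up to 57.5 uM) added 1 h before LPS (250 ng/mL) and ATP (1.25 mM) stimulation; lower signal means less secretion.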
% is scaled to controls: 0 for no effect and ±100 for the full control effect.

Activity change, active:
COc1cc(OC)nc(S(C)(=O)=O)n1 -95.5%
COc1ccc(C2(C)ON(c3ccccc3C(F)(F)F)C2=O)cc1 (stereo unspecified) -62.1%
CCc1cc2c(N3CCN(c4nnc(CC)s4)CC3)ncnc2s1 -71.6%
Cc1cc(C(=O)COc2ccc(Br)cc2F)c(C)n1C1CC1 -54.4%
COc1cccc2sc(N(CCCN(C)C)C(=O)C(c3ccccc3)c3ccccc3)nc12 -104%
CCOc1nc(OCC)nc(-n2cc(-c3ccccc3)nn2)n1 -60.1%
COc1ccc(Nc2cc(Sc3ccc(OC)cc3)ncn2)cc1 -73.2%
Cc1cccc(CS(=O)(=O)c2ncc(Cl)c(C(=O)Nc3ccc(F)cc3)n2)c1 -93.5%
CC(C)C[C@H]1CN([C@@H](CC(C)C)CN2CCC[C@@H]2CN2C(=O)C(=O)NC[C@@H]2Cc2ccccc2)C(=O)C(=O)N1CCc1ccccc1 -63.4%
CCOC(=O)CSc1nc2ccc(C)cc2n2cnnc12 -55.9%
O=C(Nc1ccccc1)Oc1cccc2cccnc12 -91.6%

Activity change, inactive:
CCOc1ccc2[nH]c(C(=O)N/N=C/c3cccc(OC)c3OC)cc2c1 0%
CC(C)(C)c1ccc(Cn2nnc3c(=O)[nH]c(C4CCCN(C(=O)c5ccco5)C4)nc32)cc1 (stereo unspecified) -12.5%
Cc1ccc(OCCNC(=O)c2cccc(S(=O)(=O)N3CCN(Cc4ccccc4)CC3)c2)cc1 -14.6%
C=CCNc1scc(-c2ccccc2)[n+]1CC=C -19.1%
O=C(CN(Cc1ccc(Br)cc1)S(=O)(=O)c1ccccc1)NCc1ccncc1 -5.94%
S=C(Nc1cccc(Cl)c1)Nc1ccc2c(c1)OCCO2 -23.6%
CCCCN1C(=O)C(CC(=O)NC(c2ccccc2)c2ccccc2)CC(C(=O)N2CCOCC2)=C1C (stereo unspecified) 14.9%
COc1ccc(S(=O)(=O)NC(=O)C2(C)CCN2C(=O)c2ccccc2CCc2ccccc2)cc1 (stereo unspecified) 22.1%
CCCCN(C)CCNC(=O)CSCc1ccc(C)cc1 16.4%
CC(=O)Nc1ccc(NC(=O)COc2ccc(S(=O)(=O)NC(C)c3ccccc3)cc2)cc1 (stereo unspecified) 18.3%
Clc1ccccc1Nc1nc(NCc2cccs2)nc2ccsc12 42.9%
CC(C)C[C@H]1CN([C@@H](Cc2ccccc2)CN2CCC[C@@H]2CN2C(=O)C(=O)NC[C@@H]2Cc2ccc(O)cc2)C(=O)C(=O)N1CCc1ccccc1 0%
Cc1cc2ccccn2c1C(=O)c1cccc(S(=O)(=O)N2CCOCC2)c1 -17.1%
CCN1CCCC1CNC(=O)c1ccc2c(c1)NC(=O)/C(=C\c1ccccc1F)S2 (stereo unspecified) -14.5%
COc1ccc(-c2ccc(C(=O)NC(C)C)c3occc23)c(C)c1 -6.78%
CCCc1nnc(NC(=O)CCC(=O)N2CCN(S(=O)(=O)c3ccc(OC)cc3)CC2)s1 -1.97%
Cc1nn(-c2ccccc2)c2c1c(C)c(CCC(=O)NCC1CCCO1)c(=O)n2C (stereo unspecified) -20.2%
COc1ccc(CNC(=O)COC(=O)c2sccc2C)cc1OC 12.1%
CCC(c1nc2ccccc2[nH]1)n1c(=O)c(-c2cccs2)nc2ccccc21 (stereo unspecified) -20%
CC(=O)Nc1ccc(-c2ccnc3c2CC(C(=O)NC(C)C)O3)cc1 (stereo unspecified) -17%
CCNC(=O)C1(C)CCN(Cc2ccc(C(=O)OCC)o2)C1 (stereo unspecified) 0%
O=C(Nc1cccc(S(=O)(=O)NC2=NCCC2)c1)C1CCCCC1 23.8%
COc1cc(CN2CCCN(C)CC2)c([N+](=O)[O-])cc1OC 26.5%
COc1ccc(CN(C)C(=O)Cc2c[nH]c3ccccc23)c(OC)c1OC 5.58%
Cn1nc(N)c2ncc(C(Cl)(Cl)Cl)nc21 -5.29%
CCOc1ccc(S(=O)(=O)N2CCC(C(=O)NCc3ccccn3)CC2)cc1Cl -5.47%
N/C(=N\OC(=O)Cc1ccc([N+](=O)[O-])cc1)c1ccccn1 -21.1%
COc1ccc(S(=O)(=O)N2CCCCCC2)cc1C(=O)N(C)Cc1cccc(OC)c1OC -8.59%
O=C(NC1CCCCCC1)c1cccnc1Sc1ccc(Cl)cc1 1.6%
COc1ccc(C(=O)c2oc3ccc(Br)cc3c2NC(C)=O)cc1 -26.9%
CCOC(=O)C1=NOC(Cn2cc(C(C)=O)c(=O)[nH]c2=O)C1 (stereo unspecified) -0.897%
COc1ccc(C(=O)C2CCCN(Cc3ccc4nonc4c3)C2)c(C)c1 (stereo unspecified) -3.49%
CC1C(=O)N(Cc2cn(Cc3ccco3)nn2)CCS(=O)(=O)N1Cc1ccc(-c2cccc(CO)c2)cc1 (stereo unspecified) -17.1%
O=C(NCCN1CCN(C(=O)c2cccc([N+](=O)[O-])c2)CC1)C(=O)NCc1ccc(Cl)cc1 -11.8%
Cc1nn(-c2ncc(C(F)(F)F)cc2Cl)c(=O)n1-c1ccccc1 24.1%
Cc1nc2ccc(N)nc2nc1C 10.3%
O=C(CSc1ncn[nH]1)NCc1ccc2c(c1)OCO2 17.5%
CC(=O)NC(NC(=S)Nc1c(C)n(C)n(-c2ccccc2)c1=O)C(Cl)(Cl)Cl (stereo unspecified) 0%
CCOCCCNc1c(CC)c(C)c(C#N)c2nc3ccccc3n12 -7.67%
Cc1ccc2oc(=O)ccc2c1 12.6%
COC(=O)c1ccc2nc(-c3ccc(OC)c(OC)c3)c(Cc3ccccc3)n2c1 -9.54%
C[C@@H]1CN([C@@H](C)CO)C(=O)c2cc(Br)cnc2O[C@@H]1CN(C)C(=O)C1CCCCC1 -1.93%
CC1(C(=O)NCc2ccccc2)CSCC(=O)N1CCCN1CCOCC1 (stereo unspecified) 16.7%
Cc1ccc(C)c(NC2=NCC(=O)N2c2ccc3c(c2)OCCO3)c1 1.69%
COc1ccccc1/C=C/C=N/n1c(-c2ccc(Cl)cc2Cl)n[nH]c1=S 0%

Reference: PubChem BioAssay AID743279 (National Center for Advancing Translational Sciences (NCATS), 2014)
